# Data from PubChem BioAssay (NCI).
# The panel holds about 79,000 compounds, 15% with a hit somewhere; the sample as a whole holds those more often. A number with no mark means an inactive call. Activity calls are given as the source filed them. No stated cut-off is given here; in the data, active means growth inhibition above about 70%; inactive means the rest.
# Experiments:
# [1] = NCI Yeast Anticancer Drug Screen. Data for the rad50 strain (AID 155);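 further: 0% = growth of vehicle-only cultures of the same strain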; settings: S. cerevisiae rad50 strain growth inhibition; at 50.0 µM; active compounds read high
# Method in brief: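 Readout: growth inhibition relative to vehicle-treated cultures. Compound exposure was carried out in a genetically defined yeast strain deficient in DNA damage repair.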
# [2] = NCI Yeast Anticancer Drug Screen. Data for the mec2-1 strain (AID 157); settings: S. cerevisiae mec2-1 strain, at 50.0 µM, active compounds read high
# Method in brief: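 Vehicle-treated cultures served as reference for growth inhibition of compound-exposed mec2-1 yeast.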
# [3] = NCI Yeast Anticancer Drug Screen. Data for the sgs1 mgt1 strain (AID 161);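 further: 0% = growth of cultures given vehicle only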; settings: S. cerevisiae sgs1 mgt1 strain, at 50.0 µM, active compounds read high
# Method in brief: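 Genetically altered yeast, compound exposure, growth inhibition relative to vehicle.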
# [4] = NCI Yeast Anticancer Drug Screen. Data for the cln2 rad14 strain (AID 165);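 further: 0% = growth equal to vehicle treated cultures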; settings: S. cerevisiae cln2 rad14 strain, at 50.0 µM, active compounds read high
# Method in brief: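 Each compound was tested on cln2 rad14 yeast. Inhibition of growth was calculated against vehicle-exposed controls.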
# [5] = NCI Yeast Anticancer Drug Screen. Data for the bub3 strain (AID 167); settings: S. cerevisiae bub3 mutant strain, at 50.0 µM, active compounds read high
# Method in brief: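 Readout: yeast growth inhibition, expressed relative to vehicle-only wells. The test organism is a mutant strain from a panel with lesions in DNA repair or checkpoint genes.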
# [6] = NCI Yeast Anticancer Drug Screen. Data for the mlh1 rad18 strain (AID 175); settings: S. cerevisiae mlh1 rad18 strain growth inhibition; at 50.0 µM; active compounds read high
# Method in brief: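 Vehicle-treated cultures served as the reference for growth inhibition in a yeast strain carrying DNA damage repair alterations exposed to each compound.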
Structure (SMILES),growth inhibition [1],growth inhibition [2],growth inhibition [3],growth inhibition [4],growth inhibition [5],growth inhibition [6]
C[N+](C)(Cc1cccc(Cl)c1)c1nnn[n-]1,-9.75%,-18.9%,-7.05%,-22.6%,-7.4%,-9.5%
CCOC(=O)CN1CCC(C(=O)OCC)CC1,7.75%,-27%,20.6%,12.9%,-3.05%,20.8%
C#CCOCn1cc(C)c(=O)[nH]c1=O,0.4%,-0.1%,16.5%,10.4%,0.05%,12.4%
CCCC(CCC)(CCC)CCN(C)C,-6.85%,-5.95%,-14.9%,-23.9%,-8.65%,-33.8%
O=C(O)C(Cc1ccc(O)cc1)NC(=O)C(CSC(c1ccccc1)(c1ccccc1)c1ccccc1)NC(c1ccccc1)(c1ccccc1)c1ccccc1 (centres undefined),3.75%,30.9%,11.5%,-2.35%,-4.55%,23%
CC(CO)(CO)[N+](=O)[O-],19.2%,9.65%,-5.85%,-46.5%,6.25%,19.9%
O=c1/c(=C/c2ccco2)sc2nc3ccccc3n12,15.8%,5.35%,14.5%,29.8%,30.1%,20.4%
CC(=O)Oc1cc(C)c(OC(C)=O)c(C)c1C,-12.8%,-27.4%,-2.15%,-9.3%,10.3%,6.3%
NNS(=O)(=O)c1ccc(N)cc1,5.6%,1.3%,-5.4%,-35%,18.8%,5.15%
O=[N+]([O-])c1ccc(/C=N/C(/N=C/c2ccc([N+](=O)[O-])cc2)c2ccc([N+](=O)[O-])cc2)cc1,8.05%,-6.25%,6.35%,1.55%,-4.05%,23.9%
CCCC1(c2ccccc2)CNC(=O)NC1,-3.8%,19.5%,1.8%,-9%,3.25%,-2.95%
NC(C(=O)O)c1ccc(C(=O)O)cc1 (centres undefined),30.7%,15.6%,-5.55%,18.8%,-7.6%,20.5%
O=P(Nc1cccc(Cl)c1)(Nc1cccc(Cl)c1)c1ccccc1,96.8% (active),74.1% (active),96.9% (active),76.7% (active),85.3% (active),95.8% (active)
COc1ccccc1NC(=O)NCCCCCCNC(=O)Nc1ccccc1OC,-25.6%,-2.55%,2.1%,-39.9%,0.85%,13.4%
CCCCCCCCCCCCCCCCCCNC(=O)NCc1ccncc1,-13.3%,1.8%,-11.3%,-4.3%,-0.35%,9.3%
Cc1cc(Cl)c2c(C)ccc(C)c2n1,-4.25%,-31.9%,9.85%,5.7%,4%,8.95%
Cc1c(C(=O)CSc2nc3ccccc3c(=O)n2-c2ccccc2)c(=O)n(-c2ccccc2)n1C,-9.1%,0.45%,-18.1%,37.7%,-11.3%,-12.9%
Cc1ccc(-c2c(N)nc(NC#N)nc2CCC(=O)Nc2ccccc2[N+](=O)[O-])cc1,1.9%,1.35%,-14.6%,5.5%,3.7%,5.4%
Cc1ccc(C(C)C)cc1NC(=O)c1cccc([N+](=O)[O-])c1,-8.4%,6.9%,18.9%,-7.1%,18.9%,8%
COc1ccc(/C=N/NC(N)=S)cc1,24.1%,14.6%,28.6%,-13%,12.8%,46.6%

Structure (SMILES),growth inhibition [1],growth inhibition [2],growth inhibition [3],growth inhibition [4],growth inhibition [5],growth inhibition [6]
ClC1CCC(c2ccccc2)CC1 (centres undefined),9.2%,-3.45%,1.5%,3.75%,-11.2%,-2.6%
Cc1cc(C)c(C#N)c(SC(C(=O)NC(C)(C)C)c2ccccc2)n1 (centres undefined),2.25%,-16.8%,8.75%,18%,-8.15%,-14.3%
CCOC(=O)C(C)Oc1ccc(Cl)cc1 (centres undefined),-7.85%,-14.9%,-13.1%,-44.1%,-6.3%,1.8%
CC(CN(C)C)CN1c2ccccc2Sc2ccccc21 (centres undefined),-6.7%,-2.4%,-7%,-2.95%,5.65%,8.35%
CCNC1=CC(=O)c2ncccc2C1=O,47.9%,15.7%,27.7%,-8.25%,39.2%,28.4%
NC(=O)C(=O)N/N=C1/c2ccccc2CC1C1(O)C(=O)Nc2c(Cl)cc(Cl)cc21 (centres undefined),50.4%,30.9%,38.5%,16.6%,3.55%,44.2%
Cn1c(=O)c2[nH]c(N(CCO)N=O)nc2n(C)c1=O,-9.25%,-8.2%,-4.25%,-7.35%,13.3%,-26.4%
Cc1cc([N+](=O)[O-])ccn1,-15.2%,1.1%,-18.1%,-4.5%,-6.15%,-9.9%
O=C(O)C1CCOCC1,9.9%,0.7%,2.35%,4%,15.2%,-0.4%
OC1CCCN(Cc2ccccc2)C1 (centres undefined),9.3%,-15.7%,8.55%,4.5%,11.3%,7.35%
O=C(Nc1ccccc1)c1cccc(F)c1,-2.9%,-20.8%,-6.25%,9.1%,-19.4%,7.6%
CC(C)(C(=O)c1cccnc1)c1cccnc1,4.25%,-9.25%,17.1%,2.3%,17.1%,12.7%
CNC(=S)N/N=C(C)\C=N/Nc1ccc(Br)cc1,46.4%,14.1%,34.7%,-18.9%,21.2%,25.9%
CCOC(=O)CCCCCCCCC(=O)Nc1ccc(-n2[nH]c(=O)cc2C)cc1,-2.6%,-31%,-27.6%,6.95%,-4.1%,-3.3%
Cc1ccc(S(=O)(=O)CCN2CCCC2)cc1,-3.85%,-14.7%,-5.6%,-47.2%,7.95%,-9.55%
CC(=O)c1ccc(N=NN(C)C)cc1,0.2%,1%,-2.65%,-18.4%,-21.9%,-15.6%
O/N=C(\CC(O)(C(F)(F)F)C(F)(F)F)c1cccs1,81% (active),76.9% (active),45.6%,87.5% (active),75.8% (active),93.5% (active)
N=C(N)c1ccc(NC(=O)c2ccc(C(=O)Nc3ccc(C(=N)N)cc3)c(N)c2)cc1,9.9%,18.1%,-7.6%,-7.85%,-1.95%,-7.3%
COc1cc([C@@H]2c3cc4c(cc3[C@H](OC3OC5COC(C(C)C)OC5C(O)C3O)C3COC(=O)[C@@H]32)OCO4)cc(OC)c1OC (some centres undefined),11.6%,46.7%,31%,3.2%,9.25%,-41.8%
